Measurements published in PubChem BioAssay (EPA / NIEHS).
Inconclusive results are not listed. Activity calls are given as the source filed them. The calls were made as follows, unless noted: active = hit-call score of the fitted dose curve at least 0.9, where 1 is the maximum; inactive = score below 0.9.

Columns and labels:
[1] = CCTE_Mundy_HCI_Cortical_Synap_Neur_Matur_NeuriteCount: CCTE's Synaptogenesis and Neurite Maturation Assay in rat cortical cells for Neurite Count, Mundy Lab (AID 2284222)
How it was run: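 Rat cortical neurons, 96-well; AraC DIV 5; chemical + media change DIV 7; end DIV 12. Fix PFA/Hoechst, anti-MAP2 + anti-synaptophysin IF. HCI neurite count vs DMSO baseline.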

[2] = CCTE_Mundy_HCI_Cortical_Synap_Neur_Matur_CellBodySpotCount: CCTE's Synaptogenesis and Neurite Maturation Assay in rat cortical cells for Cell Body Spot Count, Mundy Lab (AID 2284223)
How it was run: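 Rat primary cortical cultures received AraC at DIV 5 to arrest glia, were dosed with chemical at DIV 7 with media change, and were fixed at DIV 12 (288.33 h). Synaptophysin puncta on MAP2-positive cell bodies per neuron were counted by high-content imaging versus DMSO.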

[3] = CCTE_Mundy_HCI_hNP1_Pro_ResponderAvgInten: CCTE's Proliferation Assay in human neuroprogenitor cells, Mundy Lab (AID 2284224; active = hit-call score of the fitted dose curve at least 0.9, where 1 is the maximum;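 also: human neural progenitor cells hNP1 derived from WA09 embryonic stem cells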)
How it was run: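 Human neuroprogenitors (hNP1, WA09 lineage) receive test chemical after 40 to 44 hours of attachment. A four-hour BrdU pulse begins twenty hours later, followed by fixation and high content imaging; signal is referenced to DMSO controls.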

[4] = UKN4_HCS_LUHMES_cell_viability: Viability Assessment in the University of Konstanz (UKN) Leist Lab Neurite Outgrowth Assay in human LUHMES cells (UKN4) (AID 2284232)
How it was run: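 Fluorescence intensity from high-content imaging of Hoechst H-33342/calcein-AM-stained cells served as the viability read-out. Human LUHMES precursors were differentiated 2 days, replated and treated 24 h; curves were fitted bidirectionally against DMSO.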

[5] = CCTE_Mundy_HCI_Cortical_NOG_BPCount: CCTE's Neurite Outgrowth Assay in rat cortical cells for Branch Point Count, Mundy Lab (AID 2284237)
How it was run: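 Measured 50.33 h after dosing, this morphology endpoint uses rat primary cortical cultures labelled for betaIII-tubulin. Branch points are quantified by high-content imaging, with DMSO as negative control and baseline.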

[6] = CCTE_Mundy_HCI_hNP1_Casp3_7: CCTE's Caspase-Glo 3/7 Assay in human neuroprogenitor cells for Apoptosis, Mundy Lab (AID 2284240)
How it was run: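 Neuroepithelial-lineage stem cells from WA09 embryonic cells were treated with chemicals after 40–44 h of culture. Twenty-four hours later, caspase-3/7 activation was detected luminescently after a 30 min room-temperature reagent step, with DMSO as baseline.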

[7] = CCTE_Mundy_HCI_hNP1_CellTiter: CCTE's Cell Titer-Glo 2 Assay in human neuroprogenitor cells for Viability, Mundy Lab (AID 2284241; active = hit-call score of the fitted dose curve at least 0.9, where 1 is the maximum;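 as to AC50: a hit is a drop in ATP luminescence versus DMSO meaning reduced viability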)
How it was run: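 Measures ATP content in human neural progenitors derived from WA09 embryonic cells. Read-out at 26.5 hours after dosing, with DMSO serving as the negative control and baseline.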

[8] = IUF_NPC2c_oligodendrocyte_migration_120hr: Leibniz Research Institute for Environmental Medicine (IUF) 120-hour Neural Progenitor Cell Migration Assay for Oligodendrocyte Migration (NPC2c) (AID 2284297);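 also: O4-positive oligodendrocyte migration distance divided by radial glia migration distance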
How it was run: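 Human fetal cortex-derived neural progenitor spheres (0.3 mm) were plated on poly-D-lysine/laminin in N2 differentiation medium and exposed to 7 concentrations for 120 h, with half-medium renewal at day 3. Oligodendrocyte migration distance was normalized to radial glia migration, relative to DMSO.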

[9] = IUF_NPC2a_radial_glia_migration_120hr: Leibniz Research Institute for Environmental Medicine (IUF) 120-hour Neural Progenitor Cell Migration Assay for Radial Glia Migration (NPC2a) (AID 2284298)
How it was run: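 Single 0.3 mm primary human fetal-cortex (GW 16-19) NPC spheres were plated on poly-D-lysine/laminin in N2 differentiation medium and exposed from day 0 for 120 h, half-medium refreshed day 3. Migration distance came from Hoechst nuclei-density imaging, relative to DMSO.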

[10] = IUF_NPC2a_radial_glia_migration_72hr: Leibniz Research Institute for Environmental Medicine (IUF) 72-hour Neural Progenitor Cell Migration Assay for Radial Glia Migration (NPC2a) (AID 2284299)
How it was run: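 Primary hNPC spheres, fetal brain GW 16-19, on PDL/laminin; DMEM/F12 3:1 + 1% N2. Compound dosed day 0, 7 conc. + SC, half-medium refresh day 3. 72 h brightfield, migration distance core-to-front (um), 4 directions averaged.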

[11] = IUF_NPC2b_neuronal_migration_120hr: Leibniz Research Institute for Environmental Medicine (IUF) 120-hour Neural Progenitor Cell Migration Assay for Neuron Migration (NPC2b) (AID 2284300)
How it was run: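 Primary human fetal cortex neural progenitor spheres (0.3 mm) plated on poly-D-lysine/laminin in N2 differentiation medium, exposed 120 h with half-medium refresh at day 3. TUBB3-stained neuron distance from sphere core, normalized to radial glia migration, versus DMSO.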

[12] = IUF_NPC3_neuronal_differentiation_120hr: Leibniz Research Institute for Environmental Medicine (IUF) 120-hour Neuronal Differentiation Assay (NPC3) (AID 2284301)
How it was run: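 Primary human fetal neural progenitor spheres (GW 16-19, 0.3 mm) plated on poly-D-lysine/laminin in N2 medium, exposed from day 0 for 120 h with half-medium refresh at day 3. TUBB3+ cells as percent of Hoechst nuclei in migration area; DMSO baseline.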

[13] = IUF_NPC4_neurite_length_120hr: Leibniz Research Institute for Environmental Medicine (IUF) 120-hour Neuronal Morphology Assay for Neurite Length (NPC4) (AID 2284302)
How it was run: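 Human fetal cortex (GW 16-19) neural progenitor spheres, 0.3 mm, were plated on poly-D-lysine/laminin in N2 differentiation medium and exposed from day 0 for 120 h, half-feeding at day 3. Mean TUBB3+ neurite length (µm) came from skeletonized images, relative to DMSO.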

[14] = IUF_NPC5_oligodendrocyte_differentiation_120hr: Leibniz Research Institute for Environmental Medicine (IUF) 120-hour Oligodendrocyte Differentiation Assay (NPC5) (AID 2284304; active = hit-call score of the fitted dose curve at least 0.9, where 1 is the maximum;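 also: primary human fetal neural progenitor spheres plated to migrate and differentiate; share of O4-positive cells among Hoechst nuclei found by CNN image analysis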)
How it was run: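 Primary human fetal (GW 16-19) neural progenitor spheres (0.3 mm) plated on poly-D-lysine/laminin in N2 differentiation medium, exposed from day 0 for 120 h with half-medium refresh at day 3; O4-positive cells as percent of Hoechst nuclei, CNN-identified, versus DMSO.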

[15] = CCTE_Mundy_HCI_hN2_NOG_NeuriteLength: CCTE's Neurite Outgrowth Assay in human hN2 cells for Neurite Length, Mundy Lab (AID 2284220; active = hit-call score of the fitted dose curve at least 0.9, where 1 is the maximum)
How it was run: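 Using βIII-tubulin immunofluorescence and Hoechst nuclear counterstain, this component quantifies neurite length in hNP1-derived neurons.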

[16] = CCTE_Mundy_HCI_hN2_NOG_NeuronCount: CCTE's Neurite Outgrowth Assay in human hN2 cells for Neuron Count, Mundy Lab (AID 2284221; active = hit-call score of the fitted dose curve at least 0.9, where 1 is the maximum)
How it was run: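 Read-out is the number of betaIII-tubulin-positive neurons imaged by automated high-content analysis, with DMSO as negative control.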

[17] = UKN2_HCS_IMR90_cell_viability: Viability Assessment in the University of Konstanz (UKN) Leist Lab Neural Crest Cell Migration Assay in human induced IMR90 Pluripotent Stem Cells (UKN2) (AID 2284233);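 also: viability of neural crest cells differentiated from IMR90 iPSC measured by calcein-AM fluorescence imaging; cells exposed to compound for 24 h after a 24 h migration phase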
How it was run: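 iPSC-derived (IMR90) neural crest cells seeded around silicone stoppers on PLO/laminin/fibronectin; after 24 h migration in N2-S with EGF/FGF, chemical added for 24 h. Calcein-AM/Hoechst stained 30 min, high-content imaged; bidirectional fit versus DMSO.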

[18] = CCTE_Mundy_HCI_Cortical_Synap_Neur_Matur_NeuronCount: CCTE's Synaptogenesis and Neurite Maturation Assay in rat cortical cells for Neuron Count, Mundy Lab (AID 2284242; active = hit-call score of the fitted dose curve at least 0.9, where 1 is the maximum;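 as to AC50: hits reduce neuron count versus DMSO baseline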)
How it was run: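 Neuron number was scored by automated high-content imaging of Hoechst- and MAP2-labelled rat primary cortical cells. Glial growth was arrested with AraC at DIV 5, compounds were applied from DIV 7, and cultures ended at DIV 12.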

[19] = TAMU_HCS_1.5hr_SingleDonor1434_Cytotoxicity: Cytotoxicity Assessment using High-content Screening (HCS) Fluorescent Imaging for the Texas A&M University (TAMU) 1.5-hr Human Induced Pluripotent Stem Cell (iPSC)-derived Cardiotoxicity Assay (AID 2284234; active = hit-call score of the fitted dose curve at least 0.9, where 1 is the maximum)
How it was run: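 Human iPSC-derived cardiomyocytes dosed at 0.2, 1, 10, 100 uM final (0.5% DMSO) for 90 min at 37 C. Hoechst 33342-stained nuclei counted by 10x high-content imaging; POD is EC10, a 10% drop in total cell count versus DMSO.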

[20] = TAMU_PeakParms_SingleDonor1434_QT: Texas A&M University (TAMU) 1.5-hr Human Induced Pluripotent Stem Cell (iPSC)-derived Cardiomyocytes Calcium (Ca+2) Flux Assay for Cardiotoxicity: QT (decay-rise ratio) (AID 2284235; active = hit-call score of the fitted dose curve at least 0.9, where 1 is the maximum)
How it was run: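 iPSC-derived cardiomyocytes (single donor 1434) dosed at 0.2, 1, 10, 100 uM final in 0.5% DMSO, 90 min at 37C. Ca2+ flux fluorescence decay/rise ratio; EC05 (5% increase versus DMSO) as POD, excluding beat-arrest and severe-notch data.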

Measured: AC50

OCC(O)CO
not listed: [15] | [16] | [17] | [18] | [19] | [20]
inactive: all other assays above

CN(C)CCCN1c2ccccc2Sc2ccc(Cl)cc21
inactive: [2] | [3]
active: [15] 14.3 µM | [16] 9.61 µM | [1] 21.1 µM | [17] 14.3 µM | [6] 11.6 µM | [7] 24.7 µM | [18] 13.7 µM | [8] 16.1 µM | [9] 14.2 µM | [10] 15.1 µM | [11] 15 µM | [12] 7.59 µM | [13] 6.02 µM | [14] 0.756 µM

O=C1NC(=O)C(c2ccccc2)(c2ccccc2)N1
not listed: [1] | [3] | [5] | [7] | [19] | [20]
inactive: all other assays above

CC(=O)CC(c1ccccc1)c1c(O)c2ccccc2oc1=O (centres undefined)
not listed: [4] | [7] | [15] | [16] | [17] | [19] | [20]
inactive: all other assays above

O=C(O)CC(O)(CC(=O)O)C(=O)O
inactive: [19] | [20]

Cc1occc(=O)c1O
inactive: [19] | [20]

CCc1nc(N)nc(N)c1-c1ccc(Cl)cc1
inactive: [20]

COC(=O)[C@H]1[C@H]2C[C@@H]3c4[nH]c5cc(OC)ccc5c4CCN3C[C@H]2C[C@@H](OC(=O)c2cc(OC)c(OC)c(OC)c2)[C@@H]1OC
inactive: [19] | [20]
